From PubChem BioAssay (NCATS)
Inconclusive results are not listed. Values without a mark were called inactive. Calls of active or inactive are those of the source. The call rests on the fitted dose curve.

assay: Cytotoxicity counterscreen for inhibitors of SARS-CoV-2 cell entry (AID 1645845); details: cell viability (SARS-CoV-2 entry assay cells); series mostly up to 57.1 µM; activity change, negative = cytotoxicity: at the top concentration; further: nearly all actives have a fitted effect of over 50% in size
Outline: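 ATP-content luminescence (ATPLite 1step, 15 min RT) read after 48 h compound exposure of Expi293F cells stably expressing human ACE2; normalized to cells-only wells and media-only wells.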
On the % scale 0 is the no-effect control and ±100 the full control effect.

| Structure (SMILES) | outcome | activity change, negative = cytotoxicity [%] |
| --- | --- | --- |
| CCN(CC)CCOc1ccc(Cc2ccccc2)cc1 | inactive |  |
| CCCCC(=O)O[C@]1(C(=O)CO)CC[C@H]2[C@@H]3CCC4=CC(=O)CC[C@]4(C)[C@H]3[C@@H](O)C[C@@]21C |  | -3.68 |
| C/C(=N/NC(=O)c1ccncc1)C(=O)O | inactive |  |
| CCN1CCCC(OC(=O)C(c2ccccc2)c2ccccc2)C1 (stereo not drawn) |  | -19.7 |
| CCC1Nc2cc(Cl)c(S(N)(=O)=O)cc2S(=O)(=O)N1 (stereo not drawn) | inactive |  |
| C[C@]12CC[C@@H]3c4ccc(O)cc4CC[C@H]3[C@@H]1CCC2=O |  | 0.16 |
| C/C=C/c1ccc(O)c(OC)c1 | inactive |  |
| c1ccc(CN(CC2=NCCN2)c2ccccc2)cc1 | inactive |  |
| O=C(OCc1ccccc1)c1ccc(O)cc1 | inactive |  |
| C[C@H]1C[C@H]2[C@@H]3CCC4=CC(=O)C=C[C@]4(C)[C@@]3(Cl)[C@@H](O)C[C@]2(C)[C@@]1(O)C(=O)CO | inactive |  |
| O=C(CCCCCCCCC#CI)Oc1ccccc1 | inactive |  |
| CC(C)Cc1ccc(C(C)C(=O)OCc2ccccn2)cc1 (stereo not drawn) | inactive |  |
| COc1ccccc1OC(=O)Oc1ccccc1OC | inactive |  |
| O=C(OCC(COC(=O)c1cccnc1)(COC(=O)c1cccnc1)COC(=O)c1cccnc1)c1cccnc1 | inactive |  |
| CC(=O)O[C@]1(C(C)=O)CC[C@H]2[C@@H]3C=C(Cl)C4=CC(=O)CC[C@]4(C)[C@H]3CC[C@@]21C |  | -24.4 |
| COc1cc(NS(=O)(=O)c2ccc(N)cc2)ncn1 | inactive |  |
| COc1cc(NS(=O)(=O)c2ccc(N)cc2)nc(OC)n1 | inactive |  |
| CC1CC(=O)NN=C1c1ccc(NCC(C)(C)NCC(O)COc2cc(Cl)ccc2C#N)cc1 (stereo not drawn) | inactive |  |
